Assay results taken from PubChem BioAssay (NCATS).
Records with an inconclusive call do not appear. The source made the active and inactive calls. Unless noted, the call rests on the fitted dose curve; in most records, active means well fitted curve in the direction sought with a large enough effect; inconclusive means small, poorly fitted or top-dose-only effect, or another doubt; inactive means no such curve, though single readings can be large; an effect the other way counts as inactive or inconclusive.

Key:
[1] = Cell Viability - LYMP2-021 (AID 974);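 further: potency means the concentration at half of the fitted maximal effect; compound exposure lasts 24 hours at 37 °C; nearly all actives have a fitted effect of over 55% in size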
Procedure, shortened: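 ATP luminescence (CellTiter-Glo, 30 min RT) after 24 h compound exposure at 37 C; 2500 human lymphoblastoid cells/well, 5 h settle beforehand. Cytotoxicity = concentration-dependent ATP drop, AC50 by Hill fit.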

[2] = Cell Viability - LYMP2-023 (AID 975); further: potency means the concentration at half of the fitted maximal effect; nearly all actives have a fitted effect of over 55% in size
Procedure, shortened: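 CellTiter-Glo luminescence after 30 min at room temperature; decrease in intracellular ATP reflects toxicity. Cells: human lymphoblastoid line, 2500/well, 24 hr compound exposure at 37 C. AC50 fitted to standard Hill equation from concentration-response.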

[3] = Cell Viability - LYMP2-025 (AID 976); further: potency means the concentration at half of the fitted maximal effect
Procedure, shortened: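 CellTiter-Glo luminescence (cellular ATP) after 24 h compound exposure at 37 C; LYMP2-025 human lymphoblastoid cells, 2500/well, complete medium. Tetraoctylammonium bromide positive control. AC50 by Hill equation fit of qHTS concentration-response.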

[4] = Cell Viability - LYMP2-002 (AID 977); further: potency means the concentration at half of the fitted maximal effect
Procedure, shortened: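 Human lymphoblastoid cells (2500/well) in complete medium were preincubated 5 hr at 37 C, then exposed to compounds for 24 hr at 37 C. Intracellular ATP was read by CellTiter-Glo luminescence; AC50 came from Hill-equation concentration-response fits.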

[5] = Cell Viability - LYMP2-006 (AID 978); further: potency means the concentration at half of the fitted maximal effect; nearly all actives have a fitted effect of over 60% in size
Procedure, shortened: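 Concentration-dependent loss of intracellular ATP in a human lymphoblastoid line after 24 hr treatment at 37 C was measured by CellTiter-Glo luminescence, with AC50 values obtained from standard Hill-equation modelling.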

[6] = Cell Viability - LYMP2-007 (AID 979);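 further: potency means the concentration at half of the fitted maximal effect; cells exposed to compound for 24 h before reading; nearly all actives have a fitted effect of over 60% in size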
Procedure, shortened: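 qHTS cytotoxicity: 2500 cells/well, 5 hr 37 C settle, compound 24 hr 37 C, CellTiter-Glo 30 min RT, luminescence. Decrease in ATP = toxicity. AC50 by standard Hill equation; tetraoctylammonium bromide positive control.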

[7] = Cell Viability - LYMP2-008 (AID 980); further: potency means the concentration at half of the fitted maximal effect; nearly all actives have a fitted effect of over 60% in size
Procedure, shortened: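 Luminescent ATP read-out (CellTiter-Glo, 30 min RT) after 24 hr compound exposure at 37 C of human lymphoblastoid cells in complete medium. Decrease in ATP taken as cytotoxicity; AC50 derived by standard Hill fit of qHTS concentration-response data.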

[8] = Cell Viability - LYMP2-014 (AID 983); further: potency means the concentration at half of the fitted maximal effect; nearly all actives have a fitted effect of over 50% in size
Procedure, shortened: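 2500 cells/well, 5 hr 37 C; cpd 24 hr 37 C, complete medium; CellTiter-Glo 30 min RT, luminescence; ATP loss = toxicity; AC50 via Hill eqn; tetraoctylammonium bromide positive control.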

[9] = Cell Viability - LYMP2-016 (AID 984); further: potency means the concentration at half of the fitted maximal effect; nearly all actives have a fitted effect of over 55% in size
Procedure, shortened: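 Acute toxicity in a Coriell human lymphoblastoid line is scored as loss of intracellular ATP over 24 h of treatment in complete medium. CellTiter-Glo signal is fitted across concentrations with the Hill equation to give AC50.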

[10] = Cell Viability - LYMP2-018 (AID 985); further: potency means the concentration at half of the fitted maximal effect; nearly all actives have a fitted effect of over 50% in size
Procedure, shortened: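 2500 cells/well; 5 hr 37 C; cmpd 24 hr 37 C, complete medium; CellTiter-Glo 30 min RT; luminescence. Tetraoctylammonium bromide positive control. AC50 via Hill fit.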

[11] = Cell Viability - LYMP2-020 (AID 986); further: potency means the concentration at half of the fitted maximal effect; nearly all actives have a fitted effect of over 55% in size
Procedure, shortened: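 qHTS, 2500 cells/well; 5 hr then 24 hr compound exposure, 37 C; CellTiter-Glo luminescence after 30 min RT; ATP decrease taken as cytotoxicity; AC50 via Hill equation; tetraoctylammonium bromide positive control.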

[12] = Cell Viability - LYMP1-002 - Assay at 24 hr (AID 993); further: on the % scale 0 is the no-effect control and ±100 the full control effect
Procedure, shortened: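 CellTiter-Glo luminescence (intracellular ATP) after 24 h compound exposure, 37 C, in LYMP1-002 human lymphoblastoid cells; decreased ATP taken as cytotoxicity. AC50 from standard Hill fit of concentration-response curves.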

[13] = Cell Viability - LYMP1-002 - Assay at 40 hr (AID 994);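 further: 0% = DMSO only and full inhibition = 92 µM tetraoctylammonium bromide; nearly all actives have a fitted effect of over 60% in size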
Procedure, shortened: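 qHTS cytotoxicity; 2500 cells/well, 5 hr 37 C settle, compound 40 hr 37 C. CellTiter-Glo, 30 min RT, luminescence (ATP). Concentration-response, Hill fit → AC50. Pos. ctrl tetraoctylammonium bromide.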

[14] = target: Androgen receptor (Homo sapiens) (UniProt P10275); experiment: qHTS assay for small molecule agonists of androgen receptor signaling (AID 588515; active means well fitted curve in the direction sought with a large enough effect in the signal ratio, with a control signal flat; the % refers to the signal ratio; further: on the % scale 0 is the no-effect control and ±100 the full control effect); conditions: AR-UAS-bla HEK293, beta-lactamase ratio, agonist 16 h; stronger effect = higher value
Sequence of Androgen receptor (Homo sapiens) (P10275 whole entry, looked up): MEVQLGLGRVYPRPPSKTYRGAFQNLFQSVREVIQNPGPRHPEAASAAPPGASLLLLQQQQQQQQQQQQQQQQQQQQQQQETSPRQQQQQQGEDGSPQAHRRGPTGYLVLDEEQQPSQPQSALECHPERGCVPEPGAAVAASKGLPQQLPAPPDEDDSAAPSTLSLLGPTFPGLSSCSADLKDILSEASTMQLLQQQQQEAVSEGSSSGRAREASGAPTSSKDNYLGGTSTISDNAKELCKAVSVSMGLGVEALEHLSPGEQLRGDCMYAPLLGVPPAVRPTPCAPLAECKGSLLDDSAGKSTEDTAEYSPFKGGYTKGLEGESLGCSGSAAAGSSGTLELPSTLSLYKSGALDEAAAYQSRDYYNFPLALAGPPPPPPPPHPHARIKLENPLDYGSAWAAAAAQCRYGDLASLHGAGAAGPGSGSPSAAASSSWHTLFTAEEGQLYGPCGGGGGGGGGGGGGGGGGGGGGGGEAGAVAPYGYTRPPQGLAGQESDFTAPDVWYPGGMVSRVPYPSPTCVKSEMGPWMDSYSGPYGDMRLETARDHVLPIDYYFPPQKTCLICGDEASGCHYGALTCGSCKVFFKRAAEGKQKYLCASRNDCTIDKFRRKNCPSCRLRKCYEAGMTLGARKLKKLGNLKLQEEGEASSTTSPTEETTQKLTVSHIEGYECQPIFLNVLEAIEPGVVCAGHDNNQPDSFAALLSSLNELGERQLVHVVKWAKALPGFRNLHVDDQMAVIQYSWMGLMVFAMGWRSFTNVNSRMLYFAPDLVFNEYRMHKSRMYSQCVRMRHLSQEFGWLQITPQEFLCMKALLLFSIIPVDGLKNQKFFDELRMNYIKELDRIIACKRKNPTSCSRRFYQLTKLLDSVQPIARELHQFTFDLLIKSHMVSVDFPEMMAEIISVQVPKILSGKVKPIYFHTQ
Procedure, shortened: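 Stimulation of an AR-responsive β-lactamase reporter in GripTite HEK293 cells was measured after 16 h compound exposure at 37 °C, via CCF4 fluorescence after 2 h RT. EC50 from Hill fits, normalized to R1881 at 30 nM.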

[15] = target: Androgen receptor (Homo sapiens) (UniProt P10275); experiment: qHTS assay for small molecule antagonists of androgen receptor signaling (AID 588516; active means well fitted curve in the direction sought with a large enough effect in the signal ratio, with a control signal flat, not every such curve was filed as active; the % refers to the signal ratio; further: on the % scale 0 is the no-effect control and ±100 the full control effect)
Procedure, shortened: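 Antagonist-mode qHTS: inhibition of R1881 (10 nM)-driven beta-lactamase expression in GripTite HEK 293 cells is measured after 16 h; values are Hill-derived IC50s normalized between R1881 and DMSO wells.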

[16] = target: Peroxisome proliferator-activated receptor delta (Homo sapiens) (UniProt Q03181); experiment: qHTS assay for small molecule agonists of peroxisome proliferator-activated receptor delta signaling (AID 588534; calls by dose curve;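 further: 0% = DMSO basal wells and 100% = positive control agonist at 10 µM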)
Sequence of Peroxisome proliferator-activated receptor delta (Homo sapiens) (Q03181 whole entry, looked up): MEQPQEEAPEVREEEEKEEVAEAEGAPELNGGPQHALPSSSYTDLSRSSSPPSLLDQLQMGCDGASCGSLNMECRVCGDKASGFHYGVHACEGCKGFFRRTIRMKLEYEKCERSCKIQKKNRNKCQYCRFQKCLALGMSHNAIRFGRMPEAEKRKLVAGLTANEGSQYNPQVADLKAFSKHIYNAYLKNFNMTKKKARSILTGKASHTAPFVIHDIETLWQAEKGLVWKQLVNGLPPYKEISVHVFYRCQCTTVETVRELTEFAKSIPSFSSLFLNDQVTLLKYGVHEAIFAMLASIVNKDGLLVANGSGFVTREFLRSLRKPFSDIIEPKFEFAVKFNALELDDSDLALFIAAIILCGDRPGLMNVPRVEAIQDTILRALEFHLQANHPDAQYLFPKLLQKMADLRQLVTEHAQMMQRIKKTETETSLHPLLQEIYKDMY
Procedure, shortened: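 Titration series tested in agonist mode on beta-lactamase reporter cells; 18 hrs at 37 C after a 5 hr pre-incubation. Readout: CCF4 fluorescence, 2 hrs RT. Hill equation gives EC50 and maximal response.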

[17] = target: Vitamin D3 receptor (Homo sapiens) (UniProt P11473); experiment: qHTS assay for small molecule antagonists of vitamin D receptor signaling (AID 588541; calls by dose curve;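 further: receptor activated by calcitriol during compound treatment; series mostly up to about 77 µM; on the % scale 0 is the no-effect control and ±100 the full control effect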)
Sequence of Vitamin D3 receptor (Homo sapiens) (P11473 whole entry, looked up): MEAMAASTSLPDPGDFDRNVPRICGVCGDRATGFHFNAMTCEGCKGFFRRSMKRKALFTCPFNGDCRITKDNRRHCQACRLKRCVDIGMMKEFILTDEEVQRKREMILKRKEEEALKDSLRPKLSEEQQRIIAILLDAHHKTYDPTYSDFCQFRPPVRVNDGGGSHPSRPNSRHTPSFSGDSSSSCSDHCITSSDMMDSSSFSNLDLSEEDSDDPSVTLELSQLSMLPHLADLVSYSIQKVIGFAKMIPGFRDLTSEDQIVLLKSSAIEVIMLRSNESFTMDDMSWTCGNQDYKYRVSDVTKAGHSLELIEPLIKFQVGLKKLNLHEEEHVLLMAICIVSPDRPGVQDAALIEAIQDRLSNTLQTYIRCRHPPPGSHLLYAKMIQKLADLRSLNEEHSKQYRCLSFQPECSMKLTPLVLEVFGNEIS
Procedure, shortened: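 Antagonist-mode beta-lactamase reporter assay: HEK293T VDR-UAS-bla cells were exposed to titrated compound alongside 1-alpha,25-dihydroxyvitamin D3 at 3 nM final for 16 h. Values were normalized to the 50 nM agonist control and DMSO basal, with IC50 and efficacy from Hill equation fits.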

[18] = target: Vitamin D3 receptor (Homo sapiens) (UniProt P11473); experiment: qHTS assay for small molecule agonists of vitamin D receptor signaling (AID 588543; calls by dose curve;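 further: 0% = DMSO basal and 100% = reference agonist control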)
Procedure, shortened: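 qHTS in agonist mode: compound titrations stimulate a VDR-driven β-lactamase reporter in HEK293T cells over 16 h at 37 °C. Response normalized to 50 nM 1α,25-dihydroxyvitamin D3 = 100%, DMSO = 0%; Hill fitting gives EC50 and maximal response.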

[19] = qHTS assay for small molecule agonists of retinoid X receptor alpha signaling (AID 588544; calls by dose curve;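 on activation: 0% = DMSO basal wells and 100% = reference agonist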); conditions: HEK293T RXRa-UAS-bla, beta-lactamase reporter, 18 h; 530 nm emission
[20] = target: Retinoic acid receptor RXR-alpha (Homo sapiens) (UniProt P19793); experiment: as above
Sequence of Retinoic acid receptor RXR-alpha (Homo sapiens) (P19793 whole entry, looked up): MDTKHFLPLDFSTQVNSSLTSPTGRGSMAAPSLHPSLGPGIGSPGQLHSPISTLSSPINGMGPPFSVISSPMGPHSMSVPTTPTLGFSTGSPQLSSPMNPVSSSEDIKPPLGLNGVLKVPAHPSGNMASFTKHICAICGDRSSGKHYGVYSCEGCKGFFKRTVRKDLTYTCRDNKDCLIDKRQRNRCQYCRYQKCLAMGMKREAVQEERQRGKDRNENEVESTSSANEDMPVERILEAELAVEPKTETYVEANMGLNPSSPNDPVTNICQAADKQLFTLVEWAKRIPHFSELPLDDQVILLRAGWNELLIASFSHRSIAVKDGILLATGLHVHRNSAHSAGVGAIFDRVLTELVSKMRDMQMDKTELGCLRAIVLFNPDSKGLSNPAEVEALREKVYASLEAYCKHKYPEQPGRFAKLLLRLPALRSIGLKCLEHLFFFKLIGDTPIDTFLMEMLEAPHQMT

[21] = qHTS assay for small molecule antagonists of retinoid X receptor alpha signaling (AID 588546; active means well fitted inhibition curve with a large enough effect in the signal ratio, with a control signal flat, not every such curve was filed as active; the % refers to the signal ratio); conditions: HEK293T RXRa-UAS-bla, beta-lactamase ratio, antagonist mode; measured here: W530 green channel, cytotoxicity proxy
Procedure, shortened: (§1)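 Beta-lactamase reporter inhibition, read as CCF4 fluorescence ratio (ex 405, em 460/530 nm) after 2 h at RT. HEK293T UAS-bla cells, 2500/well, were stimulated with 9-cis-RA at 500 or 100 nM final alongside test compound for 18 h at 37 C.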

[22] = target: Retinoic acid receptor RXR-alpha (Homo sapiens) (UniProt P19793); experiment: as above; conditions: HEK293T RXRa-UAS-bla, beta-lactamase ratio, antagonist mode
Procedure, shortened: as §1

[23] = target: Voltage-gated inwardly rectifying potassium channel KCNH2 (Homo sapiens) (UniProt Q12809); experiment: qHTS Assay for Small Molecule Inhibitors of the Human hERG Channel Activity (AID 588834);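 further: U2OS cells transduced with hERG by BacMam; top concentration of the series differs between compounds; on the % scale 0 is the no-effect control and ±100 the full control effect; lower thallium flux fluorescence means stronger hERG block; nearly all actives have a fitted effect of over 50% in size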
Sequence of Voltage-gated inwardly rectifying potassium channel KCNH2 (Homo sapiens) (Q12809 whole entry, looked up): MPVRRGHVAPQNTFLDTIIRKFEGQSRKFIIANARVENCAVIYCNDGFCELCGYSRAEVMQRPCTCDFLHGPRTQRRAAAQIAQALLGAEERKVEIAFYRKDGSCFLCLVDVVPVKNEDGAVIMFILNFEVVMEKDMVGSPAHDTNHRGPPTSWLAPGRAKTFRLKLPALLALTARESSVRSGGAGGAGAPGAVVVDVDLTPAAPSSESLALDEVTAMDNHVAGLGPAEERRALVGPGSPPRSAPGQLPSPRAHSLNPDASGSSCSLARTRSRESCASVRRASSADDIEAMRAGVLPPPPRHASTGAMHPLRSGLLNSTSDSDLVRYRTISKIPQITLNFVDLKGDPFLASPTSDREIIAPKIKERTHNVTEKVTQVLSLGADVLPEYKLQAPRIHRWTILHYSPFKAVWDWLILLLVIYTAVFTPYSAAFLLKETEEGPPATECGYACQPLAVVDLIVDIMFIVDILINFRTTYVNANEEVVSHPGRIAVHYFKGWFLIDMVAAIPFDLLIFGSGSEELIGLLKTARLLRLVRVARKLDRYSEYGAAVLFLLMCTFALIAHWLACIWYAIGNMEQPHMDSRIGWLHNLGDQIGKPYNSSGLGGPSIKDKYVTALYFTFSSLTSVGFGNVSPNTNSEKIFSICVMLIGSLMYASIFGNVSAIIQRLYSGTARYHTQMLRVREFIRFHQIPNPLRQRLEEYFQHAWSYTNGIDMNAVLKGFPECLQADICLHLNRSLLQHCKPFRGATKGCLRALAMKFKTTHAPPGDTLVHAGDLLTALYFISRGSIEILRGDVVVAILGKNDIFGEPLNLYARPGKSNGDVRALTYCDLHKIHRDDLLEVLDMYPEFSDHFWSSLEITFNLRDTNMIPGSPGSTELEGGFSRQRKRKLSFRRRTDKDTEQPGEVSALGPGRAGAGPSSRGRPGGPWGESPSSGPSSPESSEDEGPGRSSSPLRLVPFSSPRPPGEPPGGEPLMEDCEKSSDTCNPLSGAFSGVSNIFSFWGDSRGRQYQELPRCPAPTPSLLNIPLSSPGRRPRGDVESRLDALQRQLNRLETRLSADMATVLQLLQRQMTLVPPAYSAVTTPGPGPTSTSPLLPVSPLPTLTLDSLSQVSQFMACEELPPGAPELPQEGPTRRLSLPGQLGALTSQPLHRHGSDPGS
Procedure, shortened: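 Cells were infected with hERG-BacMam virus for 4 hrs at room temperature, grown overnight, then seeded at 2000/well. After dye loading and roughly 10 min compound treatment, thallium influx was triggered and fluorescence recorded.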

[24] = qHTS assay for small molecule activators of the p53 signaling pathway (AID 651743; active means well fitted activation curve with a large enough effect in the signal ratio, not every such curve was filed as active; the % refers to the signal ratio; further: potency means the concentration at half of the fitted maximal effect); conditions: HCT-116 p53RE-bla, beta-lactamase FRET ratio, 16 h; activation: stronger effect = higher value
Procedure, shortened: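 A beta-lactamase reporter under p53 response element control, stably carried by HCT-116 cells, reported pathway activation. Test compounds were applied for 16 hours at 37 C, and fluorescence was measured 2 hours after adding the B/G FRET substrate.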

[25] = qHTS assay for small molecule activators of the nuclear factor-kappa B (NF-kB) signaling pathway (AID 651749; active means well fitted activation curve with a large enough effect in the signal ratio; the % refers to the signal ratio; further: series mostly up to about 77 µM; % of control where 0% means no effect); conditions: NF-kB-bla ME-180 cells, beta-lactamase FRET ratio, 16 h; activation: stronger effect = higher value
Procedure, shortened: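 FRET-based beta-lactamase detection in ME-180 cells reports NF-kB response-element-driven transcription following overnight (16 hr) compound treatment.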

[26] = qHTS assay for small molecule disruptors of the mitochondrial membrane potential - 1 hr assay (AID 651754; calls by dose curve; further: on the % scale 0 is the no-effect control and ±100 the full control effect; nearly all actives have a fitted effect of over 35% in size)
Procedure, shortened: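 Read-out: dye fluorescence at 490 nm ex/535 nm em (monomers) and 540 nm ex/590 nm em (aggregates) in HepG2 cells. Compound exposure 1 hr at 37C, followed by 30 min dye loading.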

[27] = qHTS assay for small molecule disruptors of the mitochondrial membrane potential - 5 hr assay (AID 651755; calls by dose curve; further: on the % scale 0 is the no-effect control and ±100 the full control effect; nearly all actives have a fitted effect of over 40% in size)
Procedure, shortened: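 Membrane-potential dye readout: red aggregate (540 ex/590 em) versus green monomer (490 ex/535 em) fluorescence after 30 min dye loading, following 5 hr compound exposure at 37C of overnight-plated HepG2 cells.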

[28] = qHTS assay for environmental chemicals that activate the Aryl hydrocarbon Receptor (AhR) signaling pathway (AID 651777); conditions: 1A2-DRE human hepatoma cells, luciferase, 24 h; activation: stronger effect = higher value; further: % of control where 0% means no effect; nearly all actives have a fitted effect of over 15% in size
Procedure, shortened: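 Luminescence read-out: One-Glo added for 30 min at RT after 24 hr compound treatment (37 C, 5% CO2) of human hepatoma cells expressing a DRE/CYP1A2 promoter–luciferase reporter; increased signal indicates AhR activation.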

[29] = target: Peroxisome proliferator-activated receptor alpha (Homo sapiens) (UniProt Q07869); experiment: qHTS assay for small molecule agonists of the peroxisome proliferator-activated receptor alpha (PPARalpha) signaling pathway (AID 651778); conditions: PathHunter PPARalpha complementation, chemiluminescence, 6 h; max response: stronger effect = higher value; further: % of control where 0% means no effect
Sequence of Peroxisome proliferator-activated receptor alpha (Homo sapiens) (Q07869 whole entry, looked up): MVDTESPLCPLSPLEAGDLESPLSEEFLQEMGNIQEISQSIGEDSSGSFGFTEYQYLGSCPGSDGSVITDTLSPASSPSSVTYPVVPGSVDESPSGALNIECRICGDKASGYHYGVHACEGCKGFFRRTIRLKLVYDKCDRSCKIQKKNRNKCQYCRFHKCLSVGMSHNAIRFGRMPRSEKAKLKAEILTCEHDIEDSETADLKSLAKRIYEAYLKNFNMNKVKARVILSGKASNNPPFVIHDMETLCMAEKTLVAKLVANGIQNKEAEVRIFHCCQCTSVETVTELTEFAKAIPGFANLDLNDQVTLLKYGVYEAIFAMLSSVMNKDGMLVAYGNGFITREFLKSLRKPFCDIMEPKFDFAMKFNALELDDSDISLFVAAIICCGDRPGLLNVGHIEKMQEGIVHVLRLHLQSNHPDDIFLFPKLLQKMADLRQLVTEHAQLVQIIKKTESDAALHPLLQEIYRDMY
Procedure, shortened: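 Chemiluminescence from complemented enzyme reported PPARalpha activation in cells after 6 hr of compound treatment at 37 C. The detection reagent was incubated for 60 min at room temperature, and compounds were scored as agonists.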

[30] = target: Nuclear receptor ROR-gamma (Homo sapiens) (UniProt P51449); experiment: qHTS assay for small molecule antagonists of the retinoid-related orphan receptor gamma (ROR-gamma) signaling pathway (AID 651802)
Sequence of Nuclear receptor ROR-gamma (Homo sapiens) (P51449 whole entry, looked up): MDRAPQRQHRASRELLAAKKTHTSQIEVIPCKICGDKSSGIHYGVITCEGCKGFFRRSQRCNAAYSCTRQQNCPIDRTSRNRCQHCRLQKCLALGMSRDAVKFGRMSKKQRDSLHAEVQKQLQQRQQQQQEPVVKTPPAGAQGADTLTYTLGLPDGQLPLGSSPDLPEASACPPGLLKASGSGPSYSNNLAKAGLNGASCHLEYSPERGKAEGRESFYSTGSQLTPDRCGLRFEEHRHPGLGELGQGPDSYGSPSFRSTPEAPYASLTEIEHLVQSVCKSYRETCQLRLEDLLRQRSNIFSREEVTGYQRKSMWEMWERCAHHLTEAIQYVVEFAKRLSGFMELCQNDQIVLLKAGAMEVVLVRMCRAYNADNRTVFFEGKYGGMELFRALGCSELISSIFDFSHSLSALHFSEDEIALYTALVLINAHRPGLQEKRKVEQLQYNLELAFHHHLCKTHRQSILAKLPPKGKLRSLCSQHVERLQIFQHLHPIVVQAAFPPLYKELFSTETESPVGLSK
Procedure, shortened: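 Luciferase read-out: ONE-Glo luminescence after 30 min at room temperature, following 16hr doxycycline induction at 37C, 5% CO2 of CHO cells with TET-inducible ROR and RORE-LUC reporter; decreased luminescence = reduced reporter activity.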

[31] = qHTS assay for small molecule antagonists of the retinoid-related orphan receptor gamma (ROR-gamma) signaling pathway - cell viability counter screen (AID 720652; active means well fitted curve in the direction sought with a large enough effect in the repeat runs; an effect the other way counts as inactive or inconclusive;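 further: potency means the concentration at half of the fitted maximal effect; compound exposure lasted 16 hr before ATP read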)
Procedure, shortened: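 CHO RORE-LUC/TET-ROR line, 1,000 cells/well, 37 C 5% CO2 5 hr; cpd or DMSO + doxycycline induction, 16 hr. CellTiter-Glo, 30 min RT, luminescence = ATP content.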

[32] = qHTS assay for small molecule agonists of the antioxidant response element (ARE) signaling pathway measured by Nrf2-dependant transcriptional activity - cell viability counter screen (AID 720653; active means well fitted curve in the direction sought with a large enough effect in the repeat runs; an effect the other way counts as inactive or inconclusive; further: on the % scale 0 is the no-effect control and ±100 the full control effect); conditions: ARE-bla HepG2 viability, CellTiter-Glo ATP luminescence, 16 h; max response: stronger effect = lower value
Procedure, shortened: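 Cytotoxicity counter screen: intracellular ATP quantified by CellTiter-Glo luminescence in the same ARE-bla HepG2 plates, after 16 h compound exposure and a 2 h beta-lactamase substrate step.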

[33] = qHTS assay for cell viability of HEK293 cells (AID 743288); conditions: ATP luminescence (CellTiter-Glo), 18 h; max response: stronger effect = lower value; further: potency means the concentration at half of the fitted maximal effect; nearly all actives have a fitted effect of over 50% in size
Procedure, shortened: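 Quantitative high-throughput screen: compounds were pinned onto parental HEK293 cells (2,000 per well) after a minimum 5 h settling at 37 C, incubated 18 h at 37 C, and intracellular ATP measured by luciferase luminescence.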

[34] = qHTS assay for cell viability of the p53RE-bla HCT-116 cell line (AID 743292)
Procedure, shortened: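 Luminescent ATP quantitation (CellTiter-Glo) served as the viability read-out; reagent was added after 16 h compound exposure at 37 C and read after 30 min at room temperature. Cells: p53RE-bla HCT-116, 4,000 per well.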

[35] = target: Nuclear receptor subfamily 1 group I member 2 (Rattus norvegicus) (UniProt Q9R1A7); experiment: qHTS assay for small molecule activators of the rat pregnane X receptor (rPXR) signaling pathway (AID 651751; call rule not given here; further: 0% is about no effect); conditions: rPXR reporter cells, luciferase (One-Glo), 24 h
Sequence of Nuclear receptor subfamily 1 group I member 2 (Rattus norvegicus) (Q9R1A7 whole entry, looked up): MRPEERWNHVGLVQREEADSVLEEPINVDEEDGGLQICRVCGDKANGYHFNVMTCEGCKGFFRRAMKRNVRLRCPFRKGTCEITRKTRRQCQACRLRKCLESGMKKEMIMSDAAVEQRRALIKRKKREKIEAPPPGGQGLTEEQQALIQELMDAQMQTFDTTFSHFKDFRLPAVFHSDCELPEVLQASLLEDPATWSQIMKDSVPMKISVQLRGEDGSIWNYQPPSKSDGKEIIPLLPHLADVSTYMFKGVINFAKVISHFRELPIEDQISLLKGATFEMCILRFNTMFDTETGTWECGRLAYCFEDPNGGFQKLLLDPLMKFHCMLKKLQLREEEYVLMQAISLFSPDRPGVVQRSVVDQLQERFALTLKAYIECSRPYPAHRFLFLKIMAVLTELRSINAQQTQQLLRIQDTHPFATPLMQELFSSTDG

[36] = qHTS assay for small molecule activators of the human pregnane X receptor (PXR) signaling pathway (AID 720659; call rule not given here; further: 0% is about no effect)

N#CC(Cl)Cl
6.6%: max response [21]
active: Potency [1] 25.1 µM | Potency [2] 25.1 µM | Potency [3] 39.8 µM | Potency [4] 12.6 µM | Potency [5] 12.6 µM | Potency [6] 20 µM | Potency [7] 12.6 µM | Potency [8] 50.1 µM | Potency [9] 25.1 µM | Potency [10] 12.6 µM | Potency [11] 10 µM | Potency [24] 39.8 µM | Potency [30] 33.5 µM | Potency [31] 21.1 µM | Potency [33] 14.1 µM | Potency [34] 44.7 µM
inactive: Potency [12] | Potency [13] | activation [14] 16.6% | Potency [15] | outcome [16] | Potency [17] | outcome [18] | Potency [20] | max response [22] 0.201% | Potency [23] | activation [25] -2.38% | Potency [26] | Potency [27] | activation [28] 1.8% | max response [29] -3.95% | max response [32] -22.9% | max response [35] 0.641% | outcome [36]
17.1%: max response [19]
